PubChem BioAssay
Calls of active or inactive are those of the source.

Tests used:
[1] = target: Albumin (Bos taurus) (UniProt P02769); assay: bovine serum albumin binders on microarray, profiling panel, artefact control for SMM control protein annotation, biochemical, small-molecule microarray, Alexa647 label, 635/667 nm fluorescence (AID 1118); details: BSA-A647 binding, fluorescence 635 nm, higher = more signal;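 further: score merges 667 nm emission intensity and signal-to-noise per printed compound spot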
Chain of Albumin (Bos taurus) (P02769 whole entry, looked up): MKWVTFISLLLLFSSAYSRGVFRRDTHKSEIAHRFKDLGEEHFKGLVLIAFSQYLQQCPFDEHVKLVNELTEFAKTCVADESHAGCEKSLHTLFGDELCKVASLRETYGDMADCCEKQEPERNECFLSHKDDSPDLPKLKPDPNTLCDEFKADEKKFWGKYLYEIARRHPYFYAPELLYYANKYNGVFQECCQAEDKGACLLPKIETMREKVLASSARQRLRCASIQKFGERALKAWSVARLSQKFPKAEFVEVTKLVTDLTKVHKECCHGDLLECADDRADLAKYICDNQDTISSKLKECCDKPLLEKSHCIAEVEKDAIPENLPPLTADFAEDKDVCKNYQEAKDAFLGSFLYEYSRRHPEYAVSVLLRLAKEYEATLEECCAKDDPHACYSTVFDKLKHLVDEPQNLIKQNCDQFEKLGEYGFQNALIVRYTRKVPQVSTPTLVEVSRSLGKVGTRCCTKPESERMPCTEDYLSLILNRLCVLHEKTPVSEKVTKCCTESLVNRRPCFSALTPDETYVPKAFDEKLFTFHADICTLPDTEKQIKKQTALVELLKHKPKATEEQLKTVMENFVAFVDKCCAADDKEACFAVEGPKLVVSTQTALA

[2] = small-molecule microarray binders of probe aXIP, primary screen, biochemical, NeuroSMM set, 635/667 nm fluorescence (AID 1119); details: higher = more signal, called active from +8 up or from −8 down;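 further: probe is the protein aXip251-270 applied at 1 µg/mL to compound-printed slides; binding of probe to printed compounds measured as 667 nm fluorescence plus signal to noise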
[3] = small-molecule binders of probe aNOTCH3, primary screen, biochemical, small-molecule microarray, 635/667 nm fluorescence (AID 1120); details: higher = more signal;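 further: probe is a biotin-tagged antibody raised against NOTCH3 rather than NOTCH3 protein; score merges spot fluorescence near 667 nm with spot signal to noise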
[4] = small-molecule binders of probe aNOTCH2, primary screen, biochemical, small-molecule microarray, 635/667 nm fluorescence (AID 1121); details: higher = more signal;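 further: score merges feature fluorescence read at 667 nm with its signal to noise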
[5] = target: Carbonic anhydrase 2 (Homo sapiens) (UniProt P00918); assay: CAII small-molecule binders, profiling panel, biochemical, small-molecule microarray, Alexa647-labelled CAII (AID 1122); details: CAII-A647 binding fluorescence, higher = more signal
[6] = COS7 lysate on small-molecule microarray, probe aHis, 635 nm (AID 1123); details: COS7 cell lysate, fluorescence, higher = more signal;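 further: z-score combines 667nm fluorescence intensity with signal-to-noise per printed compound spot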
[7] = compound binding in COS7 lysate, probe aLAP1, primary screen, cell lysate, small-molecule microarray (AID 1124); details: probe aLAP1, fluorescence, higher = more signal;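 further: lysate comes from COS7 cells expressing LAP1 and is applied at 0.3 µg/mL; score merges spot fluorescence near 667 nm with signal-to-noise over triplicate slides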
[8] = tested on: Sam68 (KHDRBS1); assay: Sam68 small-molecule binders, primary screen, biochemical, small-molecule microarray, 635 nm fluorescence (AID 1125); details: small-molecule microarray binding, higher = more signal;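 further: score merges 667 nm channel intensity with signal to noise over triplicate slides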
[9] = tested on: Chordin-like protein 2 (CHRDL2); assay: CHRDL2 small-molecule binders, primary screen, biochemical, small-molecule microarray, 635 nm fluorescence (AID 1126); details: small-molecule microarray binding, fluorescence 635 nm; higher = more signal;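 further: printed compound slides probed with Chrdl2 protein at 4 µg/mL for 1 h at 4 C; score merges 667 nm emission intensity with signal to noise over three replicate slides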
[10] = target: Concanavalin-A (Canavalia ensiformis) (UniProt P02866); assay: ConA small-molecule binders, primary screen, artefact control for SMM control protein annotation, biochemical, small-molecule microarray, Alexa647 label, 635 nm (AID 1127); details: ConA-A647 binding fluorescence, higher = more signal;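 further: z combines 667 nm emission intensity with signal-to-noise across three replicate slides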
Chain of Concanavalin-A (Canavalia ensiformis) (P02866 whole entry, looked up): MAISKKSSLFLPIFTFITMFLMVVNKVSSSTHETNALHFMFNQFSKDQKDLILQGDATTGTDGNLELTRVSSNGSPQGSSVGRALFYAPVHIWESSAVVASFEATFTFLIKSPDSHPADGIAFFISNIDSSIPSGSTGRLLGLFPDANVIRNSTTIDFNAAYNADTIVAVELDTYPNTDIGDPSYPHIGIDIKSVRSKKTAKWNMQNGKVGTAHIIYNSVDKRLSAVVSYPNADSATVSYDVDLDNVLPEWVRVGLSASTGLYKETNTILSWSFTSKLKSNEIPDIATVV

| SMILES | composite z-score [1] | composite Z-score [2] | composite z-score [3] | composite z-score [4] | composite z-score [5] | composite z-score [6] | composite z-score [7] | composite z-score [8] | composite z-score [9] | composite z-score [10] |
| --- | --- | --- | --- | --- | --- | --- | --- | --- | --- | --- |
| CC(=O)NCCCC[C@@H]1NC(=O)[C@H]2C[C@@H](C(=O)O)[C@@H](c3ccc(O)cc3)N2C1=O | -0.0314 | 0.297 (inactive) | 0.22 | -0.0798 | 0.411 | 1.14 | 0.177 | 1.29 | 1.36 | 1.1 |
| C=C(CCCC)/C(=C/C[C@@H](OC(C)=O)c1ccccc1OCCO)c1cc(C(=O)OC)ccc1OC | 0.056 | -0.737 (inactive) | -0.0947 | -0.103 | 0.402 | 0.0769 | 0.0978 | 0.166 | -0.354 | -0.544 |
| CCCCC(=C=CC[C@@H](O)c1ccc(CO)o1)CCO | -0.276 | -0.35 (inactive) | 0.0261 | -0.044 | 0.595 | -0.0845 | 0.24 | 1.17 | 0.29 | 0.119 |
| COCCCNC(=O)[C@]1(Cc2ccccc2)N=C(c2ccc(OCCCO)cc2)O[C@@H]1c1ccccc1CN=[N+]=[N-] | 0.999 | -0.127 (inactive) | 0.16 | 0.266 | 0.694 | 3.21 | 0.465 | 1.28 | -0.431 | 1.16 |
| CC1CC/C=C\[C@H]2OC34C=CCN(c5ccc6ccccc6c5)C(=O)[C@H]3N(CCO)C(=O)[C@@H]4C2C(=O)O1 (stereo not given in full) | 0.653 | 0.0214 (inactive) | -0.19 | -0.0903 | 0.829 | 0.275 | 0.758 | 0.0573 | -0.628 | -1.12 |
| COc1cc2c(cc1O)C(c1cccs1)N(Cc1ccc([N+](=O)[O-])o1)CC2 (stereo not given) | 0.878 | 3.03 (inactive) | 0.029 | 0.12 | 0.876 | 1.35 | 1.08 | 0.0376 | -0.57 | 0.364 |
| CCCC1(C(=O)OC)C=C2C(=C(c3ccccc3)C(=O)C2C)CN1 (stereo not given) | -0.0235 | 0.589 (inactive) | 0.0365 | 0.015 | 0.756 | 1.51 | 0.959 | 0.0707 | 0.108 | -1.13 |
| O=C(CS)NCCCCCNC(=O)[C@H]1C[C@H]2C(=O)NCC(=O)N2[C@H]1c1cccc(OCCO)c1 | -0.221 | -0.269 (inactive) | -0.249 | -0.164 | 0.728 | 0.0504 | -0.442 | -0.956 | 0.577 | 0.687 |
| COC(=O)[C@@]1(Cc2ccccc2)[C@H]2c3cc(C(=O)N4CCCC4)n(Cc4c(CO)[nH]cc(C)c4=O)c3C[C@H]2CN1C(=O)c1ccccc1 | 0.677 | -0.0461 (inactive) | 0.0076 | 0.154 | 0.701 | 2.64 | 1.32 | 0.109 | -0.174 | 0.0417 |
| [N-]=[N+]=Nc1ccccc1C[C@]1(C(=O)NCC(O)CO)N=C(c2ccc(OCCCO)cc2)O[C@H]1c1ccccc1 (stereo not given in full) | 0.927 | 0.102 (inactive) | 0.298 | -0.14 | 0.629 | 2.83 | 0.132 | 1.09 | -1.5 | 0.197 |
| CCOc1cc(C(O)C2C=CC3C(=O)N(c4ccccc4)C(=O)C3N2Nc2ccc(C(C)C)cc2)ccc1O (stereo not given) | 0.925 | 0.203 (inactive) | 0.15 | -0.0274 | 0.79 | 2.63 | 0.33 | 1.29 | 0.161 | 1.09 |
| O=C1OCC=C[C@H]2OC34C=CCN(CCN5CCOCC5)C(=O)[C@H]3N(CCO)C(=O)[C@@H]4[C@@H]12 (stereo not given in full) | -0.263 | 0.198 (inactive) | -0.0221 | -0.208 | 0.764 | -0.214 | -0.194 | 0.457 | 0.0881 | 0.575 |
| NC(=O)[C@@H]1[C@H]2C(=O)O[C@H](c3ccccc3)[C@H](c3ccccc3)N2[C@H](c2ccc(OCCO)cc2)[C@@]12C(=O)Nc1ccc(C#CC3=CCCCC3)cc12 | 0.768 | 2.02 (inactive) | -0.0665 | 0.0086 | 0.647 | 0.558 | 0.0971 | 1.32 | 0.463 | 1.09 |
| CN1C(=O)C2C=CC(C(O)C=Cc3ccc([N+](=O)[O-])cc3)N(Nc3ccccc3)C2C1=O (stereo not given) | 0.988 | 0.268 (inactive) | 0.255 | -0.0894 | 0.624 | 1.21 | 0.19 | 1.3 | 0.674 | 0.988 |
| COC(=O)c1c2oc(c1C(=O)OC)C(=O)NC1(CCCCC1)c1cn(nn1)C[C@H](Cc1ccccc1)NC(=O)N[C@H](CO)CC2 | 0.692 | 0.992 (inactive) | -0.207 | -0.167 | 0.269 | 1.75 | -0.0871 | 0.789 | 0.296 | 0.91 |
| CCCC=C(CCC)[C@@H](NC(=O)OCC(C)C)c1ccccc1 | 0.923 | -0.254 (inactive) | 1.03 | -0.0141 | 0.611 | 1.6 | -0.182 | 1.31 | -1.42 | 1.1 |
| C[N+](C)(C)CCCC[C@@H]1NC(=O)[C@H]2C[C@@H](C(=O)NCCCCCCNC(=O)CS)[C@@H](c3ccc(O)cc3)N2C1=O | 0.329 | -0.921 (inactive) | -0.437 | -0.0764 | 0.501 | 0.483 | 1.49 | -0.611 | 0.0077 | -2.35 |
| OB1C=CCC(CCc2ccccc2)O1 (stereo not given) | -0.923 | -0.601 (inactive) | -0.191 | -0.153 | -0.498 | -0.622 | -0.803 | -1.31 | 0.317 | -1.34 |
| CCCC[C@@H]1C[C@H]1[C@@H](NC(=O)c1cccnc1)c1ccc(Cl)cc1 | -1.41 | -0.29 (inactive) | -0.429 | -0.185 | -0.404 | 0.878 | -0.271 | -1.27 | -1.95 | -2.03 |
| O=C1NC(=O)C2C1C=CC(C(O)c1ccc(-c3ccccc3)s1)N2Nc1ccc(Cl)cc1Cl (stereo not given) | 0.924 | 1.1 (inactive) | 0.0979 | -0.0611 | 0.759 | 2.82 | 1.2 | 1.33 | -0.717 | 1.06 |
| COc1ccccc1CN1C(=O)c2ccccc2[C@@]2(Cc3ccccc3N(CCCN(C)C)C2=O)[C@@H]1c1ccc(CO)cc1 | -0.909 | 0.027 (inactive) | -0.0797 | 0.0687 | -0.271 | 0.5 | -0.0231 | -0.204 | 1.27 | 0.417 |
| COCCOC(=O)N1C(=O)[C@@]2(c3ccccc31)[C@H](C(N)=O)[C@H]1C(=O)O[C@H](c3ccccc3)[C@H](c3ccccc3)N1[C@@H]2c1ccc(O)cc1 | 0.737 | 0.573 (inactive) | -0.162 | -0.104 | 0.54 | 2.37 | 0.325 | 0.371 | -0.169 | 0.237 |
| NCCCCCNC(=O)[C@H]1C[C@H]2C(=O)N3CCC[C@H]3C(=O)N2[C@H]1c1ccc(O)cc1 | 0.851 | 1.56 (inactive) | 0.489 | -0.0024 | 0.445 | 0.676 | 0.0612 | 1.33 | 0.464 | 1.17 |
| Cc1ccc(S[C@]2(C(=O)NCC(C)C)CC(=O)N(Cc3cc(C(F)(F)F)cc(C(F)(F)F)c3)[C@@H]2c2ccc(CO)cc2)cc1 | 0.539 | -0.0662 (inactive) | -0.123 | 0.0362 | 0.78 | 0.586 | 1.56 | -0.309 | -0.256 | -0.512 |
| COCCCNC(=O)[C@@H]1c2ccccc2C(=O)N(Cc2ccccc2OC)[C@H]1c1ccc(CO)cc1 | 0.459 | 0.414 (inactive) | -0.0932 | -0.155 | 0.711 | 1.36 | -0.355 | -0.268 | 0.447 | 0.948 |
| CC(C)CN1C(=O)[C@@]2(c3ccc([N+](=O)[O-])cc3)CC(=O)N(C3CCCCC3)[C@@H]2c2ccc(CO)cc21 | -0.124 | 0.659 (inactive) | -0.357 | -0.0241 | 0.77 | -0.335 | 0.73 | -0.859 | -1.91 | -0.895 |
| COc1ccccc1CN1C(=O)c2ccccc2[C@@H](C(=O)NCc2ccccc2)[C@@H]1c1ccc(CO)cc1 | 0.431 | -0.549 (inactive) | -0.293 | -0.0984 | 0.544 | 1.15 | 1.54 | 1.09 | -0.353 | 0.305 |
| CCOC(=O)C1=CC[C@@H](c2ccccc2)N(S(=O)(=O)c2ccc(C)cc2)[C@H]1c1ccc(CC)cc1 | 0.847 | -0.579 (inactive) | 0.0749 | -0.0371 | 0.571 | 1.52 | 0.662 | 1.1 | -0.0671 | 1.11 |
